# Assay results taken from the supplement of paper PMC8866396.
# ± gives the standard deviation of the averaged measurements.
# Tested on: IL-6-GFP PC-9
# Assay: cell viability (CCK-8 OD) relative to DMSO control (fraction of control); higher = more viable cells
# Conditions: compound concentration: 10 uM; treatment time: 48 h
# Method in brief: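 PC-9 and PC-9GR lung cancer cells expressing lentiviral IL-6-GFP were plated at 3000 cells/well in 96-well plates and treated for 48 h with each library compound at a final 10 μM. Viability was determined by CCK-8 absorbance as a ratio of each well's optical density to the vehicle control well.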
row,Structure (SMILES),cell viability
1,CC(=O)c1c(C)c2cnc(Nc3ccc(N4CCNCC4)cn3)nc2n(C2CCCC2)c1=O.O=S(=O)(O)CCO,0.811 ± 0.26
2,Cc1oncc1C(=O)Nc1ccc(C(F)(F)F)cc1 [Leflunomide],0.683 ± 0.21
3,OCC1OC(c2ccc(F)c(Cc3cc4ccccc4s3)c2)C(O)C(O)C1O (stereo unspecified) [Ipragliflozin (ASP1941)],1.06 ± 0.12
4,CC(OC1OCCN(Cc2n[nH]c(=O)[nH]2)C1c1ccc(F)cc1)c1cc(C(F)(F)F)cc(C(F)(F)F)c1 (stereo unspecified) [Aprepitant],0.767 ± 0.041
5,CCC1(O)C(=O)OCc2c1cc1n(c2=O)Cc2cc3cc(O)ccc3nc2-1 (stereo unspecified) [Hydroxy Camptothecine],0.404 ± 0.042
6,Cc1cc2c(C(N)=O)cccc2n1-c1nc2c(c(NCc3ccccc3)n1)COCC2,0.261 ± 0.0057
7,Nc1ccc(C(=O)[O-])c(O)c1.[Na+] [Sodium 4-Aminosalicylate],0.895 ± 0.055
8,CC(=O)OCC(=O)C1(O)C(C)CC2C3CCC4=CC(=O)C=CC4(C)C3(F)C(O)CC21C (stereo unspecified) [Dexamethasone Acetate],0.945 ± 0.21
9,CNC(=O)c1ccccc1Sc1ccc2c(/C=C/c3ccccn3)n[nH]c2c1 [Axitinib],0.532 ± 0.05
10,CC(C)(C)OC(=O)NC1CCCCC/C=C\C2CC2(C(=O)NS(=O)(=O)C2CC2)NC(=O)C2CC(OC(=O)N3Cc4cccc(F)c4C3)CN2C1=O (stereo unspecified) [Danoprevir (ITMN-191)],0.931 ± 0.15
11,COc1c2occc2cc2ccc(=O)oc12 [Methoxsalen],0.839 ± 0.23
12,"O=c1[nH]cc(F)c(=O)[nH]1 [Fluorouracil (5-Fluoracil, 5-FU)]",0.537 ± 0.12
13,COc1cc(/C=C/C(=O)/C=C(O)/C=C/c2ccc(O)c(OC)c2)ccc1O [Curcumin],0.985 ± 0.12
14,NC(CC(=O)N1CCn2c(nnc2C(F)(F)F)C1)Cc1cc(F)c(F)cc1F (stereo unspecified) [Sitagliptin],1.14 ± 0.12
15,COc1cc2nccc(Oc3ccc(NC(=O)NC4CC4)c(Cl)c3)c2cc1C(N)=O.CS(=O)(=O)O [lenvatinib Mesylate],0.265 ± 0.16
16,O=C(c1cc(Cc2n[nH]c(=O)c3ccccc23)ccc1F)N1CCN(C(=O)C2CC2)CC1,1.16 ± 0.37

row,Structure (SMILES),cell viability
1,N#Cc1ccc(C2CCCc3cncn32)cc1 (stereo unspecified) [Fadrozole],1.18 ± 0.074
2,CC(C(=O)O)c1ccc2c(c1)[nH]c1ccc(Cl)cc12 (stereo unspecified) [Carprofen],0.265 ± 0.35
3,C=CC(=O)Nc1cc(Nc2nccc(-c3cn(C)c4ccccc34)n2)c(OC)cc1N(C)CCN(C)C [Osimertinib (AZD9291)],0.372 ± 0.059
4,O=C(NCC1CN(c2ccc(N3CCOCC3=O)cc2)C(=O)O1)c1ccc(Cl)s1 (stereo unspecified) [Rivaroxaban],0.98 ± 0.11
5,Cc1c(-c2ccc(O)cc2)n(Cc2ccc(OCCN3CCCCCC3)cc2)c2ccc(O)cc12.Cl [Bazedoxifene HCl],0.51 ± 0.077
6,CNCC(O)C(O)C(O)C(O)CO.Cc1c(Nc2ncccc2C(=O)O)cccc1C(F)(F)F [Flunixin Meglumin],0.964 ± 0.087
7,CCC1/C=C(\C)CC(C)CC(OC)C2OC(O)(C(=O)C(=O)N3CCCCC3C(=O)OC(/C(C)=C/C3CCC(Cl)C(OC)C3)C(C)C(O)CC1=O)C(C)CC2OC (stereo unspecified) [Pimecrolimus],1.02 ± 0.071
8,CC(C)(C)c1nc(-c2cccc(NS(=O)(=O)c3c(F)cccc3F)c2F)c(-c2ccnc(N)n2)s1,0.77 ± 0.035
9,Cc1cn(-c2cc(NC(=O)c3ccc(C)c(Nc4nccc(-c5cnccn5)n4)c3)cc(C(F)(F)F)c2)cn1 [Radotinib],1.1 ± 0.038
10,CCCC1CC(C(=O)NC(C(C)O)C2OC(SC)C(O)C(O)C2O)N(C)C1.Cl (stereo unspecified) [Lincomycin HCl],0.958 ± 0.048
11,O=C(O)CCc1nc(-c2ccccc2)c(-c2ccccc2)o1 [Oxaprozin],0.543 ± 0.2
12,CCOc1ccc(Cc2cc(C34OCC(CO)(O3)C(O)C(O)C4O)ccc2Cl)cc1 (stereo unspecified) [Ertugliflozin],0.987 ± 0.16
13,CN1C(=O)/C(=C2/C(=O)Nc3ccccc32)c2ccccc21 [Meisoindigo],1.02 ± 0.21
14,S=c1nc[nH]c2nc[nH]c12 [Mercaptopurine (6-MP)],1.33 ± 0.29
15,CCOC(=O)c1c(N)sc2c1CCN(Cc1ccccc1)C2.Cl [Tinoridine hydrochloride],1.12 ± 0.061
